# Test results: PubChem BioAssay (Tox21)
# Values joined by “and” are separate entries in the source; they are usually repeats but may differ in a detail not shown here. Identical values can stand only once. Records with an inconclusive call do not appear. Entries that show only a call come without a potency. More than one record can exist for a structure, and the calls need not agree. Active and inactive are the calls of the source. Calls follow the shape of the dose curve; as a rule, active = well fitted curve in the direction sought with a large enough effect in the repeat runs; inconclusive = weak or mixed curves; inactive = no such curve, though single readings can be large; an effect the other way counts as inactive or inconclusive.
# Tests used:
# [1] = A CellTox Green Cytotoxicity Assay to monitor cytotoxicity in HEK293 cells - 40 hour (AID 1224871); also: nearly all actives have a fitted effect of over 45% in size; also: potency is read from the fitted curve at half-maximal effect
# Method in brief: (§1)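 Fluorescence from a DNA-binding dye excluded by viable cells was measured repeatedly in the same HEK293 wells (600 cells/well) during continuous compound exposure at 37 C. Each assay gives one read point: 0, 8, 16, 24, 32 or 40 h.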
# [2] = qHTS RealTime-Glo MT Cell Viability Assay in HEK293 cells - 16 hour (AID 1224872); also: nearly all actives have a fitted effect of over 50% in size; also: potency is read from the fitted curve at half-maximal effect
# Method in brief: (§2)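 HEK293 cells seeded with NanoLuc/prosubstrate reagent, rested 5 h at 37 C, then dosed and kept at 37 C up to 40 h. Nonlytic real-time luminescence from viable cells read at 0, 8, 16, 24, 32 and 40 h.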
# [3] = qHTS RealTime-Glo MT Cell Viability Assay in HepG2 cells - 8 hour (AID 1224873); also: nearly all actives have a fitted effect of over 55% in size; also: potency is read from the fitted curve at half-maximal effect
# Method in brief: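 HepG2 cells mixed with RealTime-Glo MT reagents (NanoLuc plus cell-permeant prosubstrate) were seeded at 600 cells/well, incubated 5 h at 37 C/5% CO2, then pinned with compounds in DMSO; nonlytic luminescence tracked viability during 40 h treatment.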
# [4] = qHTS RealTime-Glo MT Cell Viability Assay in HEK293 cells - 40 hour (AID 1224874); details: RealTime-Glo luminescence; max response: stronger effect = lower value; also: nearly all actives have a fitted effect of over 50% in size; also: potency is read from the fitted curve at half-maximal effect
# Method in brief: (§3)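 Luminescence, which tracks viable cell number through reduction of the prosubstrate to a NanoLuc substrate, was read over continuous 37 C culture. Cells (600/well) were premixed with reagent and rested 5 h before 23 nL of compound in DMSO was pinned.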
# [5] = A CellTox Green Cytotoxicity Assay to monitor cytotoxicity in HEK293 cells - 24 hour (AID 1224875); also: nearly all actives have a fitted effect of over 45% in size; also: potency is read from the fitted curve at half-maximal effect
# Method in brief: as §1
# [6] = A CellTox Green Cytotoxicity Assay to monitor cytotoxicity in HepG2 cells - 16 hour (AID 1224876); also: nearly all actives have a fitted effect of over 45% in size; also: potency is read from the fitted curve at half-maximal effect
# Method in brief: (§4)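 Real-time cytotoxicity: fluorescence of a cell-impermeant cyanine dye binding DNA of dead HepG2 cells, measured repeatedly (0–40 h) during compound exposure at 37 C. Cells seeded 600/well with reagent, dosed after 5 h.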
# [7] = qHTS RealTime-Glo MT Cell Viability Assay in HepG2 cells - 32 hour (AID 1224877); also: nearly all actives have a fitted effect of over 55% in size; also: potency is read from the fitted curve at half-maximal effect
# Method in brief: (§5)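 HepG2 cells (600/well) were dispensed with RealTime-Glo reagents, incubated 5 h at 37 °C, then treated with compounds in DMSO for up to 40 h. Nonlytic NanoLuc luminescence reflecting viable cells was read at each stated time point.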
# [8] = A CellTox Green Cytotoxicity Assay to monitor cytotoxicity in HepG2 cells - 24 hour (AID 1224878); also: nearly all actives have a fitted effect of over 45% in size; also: potency is read from the fitted curve at half-maximal effect
# Method in brief: as §4
# [9] = A CellTox Green Cytotoxicity Assay to monitor cytotoxicity in HepG2 cells - 40 hour (AID 1224879); also: nearly all actives have a fitted effect of over 40% in size; also: potency is read from the fitted curve at half-maximal effect
# Method in brief: as §4
# [10] = qHTS RealTime-Glo MT Cell Viability Assay in HEK293 cells - 0 hour (AID 1224880)
# Method in brief: as §3
# [11] = A CellTox Green Cytotoxicity Assay to monitor cytotoxicity in HEK293 cells - 32 hour (AID 1224881); also: nearly all actives have a fitted effect of over 40% in size; also: potency is read from the fitted curve at half-maximal effect
# Method in brief: as §1
# [12] = A CellTox Green Cytotoxicity Assay to monitor cytotoxicity in HepG2 cells - 0 hour (AID 1224882); also: nearly all actives have a fitted effect of over 35% in size
# Method in brief: as §4
# [13] = A CellTox Green Cytotoxicity Assay to monitor cytotoxicity in HepG2 cells - 32 hour (AID 1224883); also: nearly all actives have a fitted effect of over 50% in size; also: potency is read from the fitted curve at half-maximal effect
# Method in brief: as §4
# [14] = A CellTox Green Cytotoxicity Assay to monitor cytotoxicity in HEK293 cells - 8 hour (AID 1224884); also: nearly all actives have a fitted effect of over 35% in size
# Method in brief: as §1
# [15] = qHTS RealTime-Glo MT Cell Viability Assay in HEK293 cells - 24 hour (AID 1224886); also: nearly all actives have a fitted effect of over 50% in size; also: potency is read from the fitted curve at half-maximal effect
# Method in brief: as §2
# [16] = qHTS RealTime-Glo MT Cell Viability Assay in HEK293 cells - 8 hour (AID 1224887); also: nearly all actives have a fitted effect of over 50% in size; also: potency is read from the fitted curve at half-maximal effect
# Method in brief: as §3
# [17] = A CellTox Green Cytotoxicity Assay to monitor cytotoxicity in HEK293 cells - 16 hour (AID 1224888); also: nearly all actives have a fitted effect of over 35% in size; also: potency is read from the fitted curve at half-maximal effect
# Method in brief: as §1
# [18] = A CellTox Green Cytotoxicity Assay to monitor cytotoxicity in HepG2 cells - 8 hour (AID 1224890); also: nearly all actives have a fitted effect of over 45% in size; also: potency is read from the fitted curve at half-maximal effect
# Method in brief: as §4
# [19] = qHTS RealTime-Glo MT Cell Viability Assay in HepG2 cells - 16 hour (AID 1224885); also: nearly all actives have a fitted effect of over 50% in size; also: potency is read from the fitted curve at half-maximal effect
# Method in brief: as §5
# [20] = qHTS RealTime-Glo MT Cell Viability Assay in HepG2 cells - 0 hour (AID 1224889); also: nearly all actives have a fitted effect of over 50% in size
# Method in brief: as §5
smiles,measurement,setting,value
CCCCN(CCO)CCCC,Potency,[1],inactive
same,Potency,[2],inactive
same,Potency,[3],inactive
same,max response,[4],2.9% (inactive)
same,Potency,[5],inactive
same,Potency,[6],inactive
same,Potency,[7],inactive
same,Potency,[8],inactive
same,Potency,[9],inactive
same,Potency,[10],inactive
same,Potency,[11],inactive
same,Potency,[12],inactive
same,Potency,[13],inactive
same,Potency,[14],inactive
same,Potency,[15],inactive
same,Potency,[16],inactive
same,Potency,[17],inactive
same,Potency,[18],inactive
NCCO,Potency,[1],inactive
same,Potency,[2],inactive
same,Potency,[3],inactive
same,max response,[4],-3.29% (inactive) and 1.65% (inactive)
same,Potency,[5],inactive
same,Potency,[6],inactive
same,Potency,[7],inactive
same,Potency,[9],inactive
same,Potency,[10],inactive
same,Potency,[11],inactive
same,Potency,[12],inactive
same,Potency,[13],inactive
same,Potency,[14],inactive
same,Potency,[19],inactive
same,Potency,[15],inactive
same,Potency,[16],inactive
same,Potency,[17],inactive
same,Potency,[18],inactive
CC(=O)OCC1=C(C(=O)O)N2C(=O)[C@@H](NC(=O)Cc3cccs3)[C@H]2SC1,Potency,[1],inactive
same,Potency,[2],inactive
same,Potency,[3],inactive
same,max response,[4],6.98% (inactive)
same,Potency,[5],inactive
same,Potency,[6],inactive
same,Potency,[7],inactive
same,Potency,[8],inactive
same,Potency,[9],inactive
same,Potency,[10],inactive
same,Potency,[12],inactive
same,Potency,[13],inactive
same,Potency,[14],inactive
same,Potency,[15],inactive
same,Potency,[16],inactive
same,Potency,[17],inactive
same,Potency,[18],inactive
CCCCCCCCCCCCc1ccccc1O,Potency,[1],43.1 µM (active) and 34.7 µM (active)
same,Potency,[2],43.1 µM (active) and 43.6 µM (active)
same,Potency,[3],inactive and 34.7 µM (active)
same,Potency,[4],48.3 µM (active) and 49 µM (active)
same,Potency,[5],43.1 µM (active) and 38.9 µM (active)
same,Potency,[6],inactive and 21.9 µM (active)
same,Potency,[7],inactive and 43.6 µM (active)
same,Potency,[8],17.4 µM (active)
same,Potency,[9],48.3 µM (active) and 21.9 µM (active)
same,Potency,[10],inactive
same,Potency,[11],43.1 µM (active) and 38.9 µM (active)
same,Potency,[12],inactive
same,Potency,[13],19.5 µM (active)
same,Potency,[19],inactive and 34.7 µM (active)
same,Potency,[15],43.1 µM (active) and 49 µM (active)
same,Potency,[16],43.1 µM (active) and 38.9 µM (active)
same,Potency,[17],43.1 µM (active) and 38.9 µM (active)
same,Potency,[20],inactive
same,Potency,[18],inactive and 21.9 µM (active)
CC(=O)CC(=O)Nc1ccc2[nH]c(=O)[nH]c2c1,Potency,[1],inactive
same,Potency,[2],inactive
same,Potency,[3],inactive
same,max response,[4],-1.76% (inactive)
same,Potency,[5],inactive
same,Potency,[6],inactive
same,Potency,[7],inactive
same,Potency,[9],inactive
same,Potency,[10],inactive
same,Potency,[11],inactive
same,Potency,[12],inactive
same,Potency,[13],inactive
same,Potency,[14],inactive
same,Potency,[19],inactive
same,Potency,[15],inactive
same,Potency,[16],inactive
same,Potency,[17],inactive
same,Potency,[18],inactive
